Laboratory results published in PubChem BioAssay (EPA / NIEHS).
Inconclusive results are not listed. The source made the active and inactive calls. The calls were made as follows, unless noted: active = hit-call score of the fitted dose curve at least 0.9, where 1 is the maximum; inactive = score below 0.9.

Key:
[1] = ATG_PXRE_CIS: Attagene CIS-FACTORIAL HepG2 Assay for human Pregnane X Receptor Element (PXRE) (AID 2282957); conditions: HepG2 Attagene CIS-FACTORIAL PXRE reporter, mRNA; actives raise or lower the signal
How it was run: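 Fluorescent capillary electrophoresis of amplified reporter cDNA gave the signal, collected 24 h after dosing HepG2 cells that held transfected cis-element reporter constructs.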

[2] = ATG_RORE_CIS: Attagene CIS-FACTORIAL HepG2 Assay for human RAR-related Orphan Receptor Element (RORE) (AID 2282959); conditions: HepG2 Attagene cis-factorial RORE reporter, mRNA; actives raise or lower the signal
How it was run: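 Transiently transfected HepG2 reporter cells were treated 24 h. Reporter transcripts were detected by RT-PCR and capillary electrophoresis, with bidirectional fitting against DMSO.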

[3] = ATG_SREBP_CIS: Attagene CIS-FACTORIAL HepG2 Assay for human Sterol Regulatory Element Binding (SREBP) (AID 2282962); conditions: HepG2 Attagene cis-factorial SREBP reporter, mRNA; actives raise or lower the signal
How it was run: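 In this cis-format assay, HepG2 liver cells express reporters controlled by promoter elements responsive to native transcription factors. Exposure lasts 24 h; reporter mRNA fluorescence from capillary electrophoresis gives the signal, fitted bidirectionally against DMSO.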

[4] = target: Signal transducer and activator of transcription 3 (Homo sapiens) (UniProt P40763); assay: ATG_STAT3_CIS: Attagene CIS-FACTORIAL HepG2 Assay for human Signal Transducer and Activator of Transcription 3 (STAT3) (AID 2282963); conditions: HepG2, Attagene cis-factorial STAT3 reporter transcription; actives raise or lower the signal
Chain of Signal transducer and activator of transcription 3 (Homo sapiens) (P40763 whole entry, looked up, the tested form may be a part): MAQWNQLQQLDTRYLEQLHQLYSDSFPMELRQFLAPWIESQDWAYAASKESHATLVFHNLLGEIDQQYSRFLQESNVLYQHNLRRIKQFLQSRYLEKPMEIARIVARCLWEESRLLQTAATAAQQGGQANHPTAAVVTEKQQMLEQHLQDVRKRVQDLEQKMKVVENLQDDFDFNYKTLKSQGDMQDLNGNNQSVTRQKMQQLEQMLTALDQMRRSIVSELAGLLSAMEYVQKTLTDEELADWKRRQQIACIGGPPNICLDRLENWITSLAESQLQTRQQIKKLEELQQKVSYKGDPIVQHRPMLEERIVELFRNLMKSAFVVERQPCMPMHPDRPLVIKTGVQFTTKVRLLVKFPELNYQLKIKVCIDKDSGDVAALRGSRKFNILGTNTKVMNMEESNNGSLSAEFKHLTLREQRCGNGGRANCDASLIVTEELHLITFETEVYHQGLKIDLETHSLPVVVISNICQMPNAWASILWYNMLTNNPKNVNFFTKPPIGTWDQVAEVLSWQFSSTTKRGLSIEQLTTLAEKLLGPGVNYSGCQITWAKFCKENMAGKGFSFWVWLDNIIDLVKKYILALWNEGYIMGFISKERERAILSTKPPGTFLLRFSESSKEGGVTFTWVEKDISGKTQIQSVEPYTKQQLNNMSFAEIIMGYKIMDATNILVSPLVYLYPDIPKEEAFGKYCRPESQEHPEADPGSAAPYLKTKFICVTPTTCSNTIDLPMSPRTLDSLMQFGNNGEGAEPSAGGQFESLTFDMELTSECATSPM
How it was run: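 Fluorescence intensity of 6-FAM-labelled reporter fragments, separated by capillary electrophoresis after RT-PCR, gave the signal. Cells were HepG2 transfected with cis-element reporter units and treated 24 h; fitting was bidirectional relative to DMSO.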

[5] = ATG_TA_CIS: Attagene CIS-FACTORIAL HepG2 Assay for human TA Basal Promoter (AID 2282964); conditions: HepG2 Attagene CIS-factorial TA basal promoter reporter; actives raise or lower the signal
How it was run: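 Fluorescence from labelled RT-PCR reporter fragments, separated by capillary electrophoresis, gives the signal. Cells: HepG2 transiently carrying multiple reporter units, 24 h chemical dosing. Gain or loss relative to DMSO.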

[6] = ATG_TCF_b_cat_CIS: Attagene CIS-FACTORIAL HepG2 Assay for human T-Cell-Factor with beta-catenin (TCF/b-cat) (AID 2282965); conditions: HepG2 TCF/beta-catenin cis-reporter transcription, actives raise or lower the signal
How it was run: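 HepG2, transient MRTU transfection, cis-element-driven reporters (endogenous TFs). 24 h compound exposure. Readout: reporter mRNA by RT-PCR + 6-FAM primer extension, HpaI digest, capillary electrophoresis. Gain/loss fit vs DMSO baseline.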

[7] = ATG_TAL_CIS: Attagene CIS-FACTORIAL HepG2 Assay for human TAL Basal Promoter (AID 2282966); conditions: HepG2 Attagene cis-factorial TAL promoter reporter; actives raise or lower the signal;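 also: background control endpoint measuring basal TAL promoter reporter mRNA not a specific factor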
How it was run: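 Transiently transfected HepG2 (cis-regulated reporter units), 24 h treatment, mRNA read by fluorescent CE after RT-PCR; bidirectional fit, DMSO baseline.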

[8] = ATG_TGFb_CIS: Attagene CIS-FACTORIAL HepG2 Assay for human Transforming Growth Factor (TGF) (AID 2282967); conditions: HepG2 Attagene CIS TGFb reporter, mRNA transcription; actives raise or lower the signal
How it was run: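 Bidirectional fitting relative to DMSO gave the endpoint. Underlying data: reporter mRNA from HepG2 cells carrying transiently transfected cis-regulated reporter constructs, harvested 24 h after dosing and analyzed by RT-PCR and capillary electrophoresis.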

[9] = ATG_VDRE_CIS: Attagene CIS-FACTORIAL HepG2 Assay for human Vitamin D Receptor Element (VDRE) (AID 2282968); conditions: HepG2 VDRE cis-reporter transcription, actives raise or lower the signal
How it was run: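 Compounds were applied for 24 h to HepG2 cells transfected with promoter-regulated reporter units. Total RNA was reverse-transcribed, and reporter amplicons were fluorescently labelled and sized by capillary electrophoresis.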

[10] = target: Nuclear receptor subfamily 1 group I member 3 (Homo sapiens) (UniProt Q14994); assay: ATG_CAR_TRANS: Attagene TRANS-FACTORIAL HepG2 Assay for human Constitutive Androstane Receptor (CAR) (AID 2282969; active = hit-call score of the fitted dose curve at least 0.9, where 1 is the maximum;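 also: activators raise reporter mRNA above DMSO so AC50 marks induction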); conditions: HepG2 Attagene TRANS-FACTORIAL CAR reporter
Chain of Nuclear receptor subfamily 1 group I member 3 (Homo sapiens) (Q14994 whole entry, looked up, the tested form may be a part): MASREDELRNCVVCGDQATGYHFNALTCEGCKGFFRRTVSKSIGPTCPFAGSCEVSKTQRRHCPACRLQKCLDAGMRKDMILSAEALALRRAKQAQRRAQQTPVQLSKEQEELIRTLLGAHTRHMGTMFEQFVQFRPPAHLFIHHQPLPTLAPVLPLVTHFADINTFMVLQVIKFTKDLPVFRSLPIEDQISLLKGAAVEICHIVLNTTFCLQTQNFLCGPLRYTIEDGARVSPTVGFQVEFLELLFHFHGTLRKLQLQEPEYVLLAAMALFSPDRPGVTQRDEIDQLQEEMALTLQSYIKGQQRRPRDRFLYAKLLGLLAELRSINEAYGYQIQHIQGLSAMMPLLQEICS
How it was run: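 Transiently transfected HepG2, multiplex TRANS reporters (CAR-Gal4 chimera driving GAL4-UAS reporter). 24 h dosing. Readout: reporter transcript by RT-PCR + capillary electrophoresis, fluorescence intensity; positive direction vs DMSO.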

[11] = target: Estrogen receptor (Homo sapiens) (UniProt P03372); assay: ATG_ERa_TRANS: Attagene TRANS-FACTORIAL HepG2 Assay for human Estrogen Receptor alpha (ERa) (AID 2282970; active = hit-call score of the fitted dose curve at least 0.9, where 1 is the maximum); conditions: HepG2 Attagene TRANS ERa GAL4 reporter, mRNA
Chain of Estrogen receptor (Homo sapiens) (P03372 whole entry, looked up, the tested form may be a part): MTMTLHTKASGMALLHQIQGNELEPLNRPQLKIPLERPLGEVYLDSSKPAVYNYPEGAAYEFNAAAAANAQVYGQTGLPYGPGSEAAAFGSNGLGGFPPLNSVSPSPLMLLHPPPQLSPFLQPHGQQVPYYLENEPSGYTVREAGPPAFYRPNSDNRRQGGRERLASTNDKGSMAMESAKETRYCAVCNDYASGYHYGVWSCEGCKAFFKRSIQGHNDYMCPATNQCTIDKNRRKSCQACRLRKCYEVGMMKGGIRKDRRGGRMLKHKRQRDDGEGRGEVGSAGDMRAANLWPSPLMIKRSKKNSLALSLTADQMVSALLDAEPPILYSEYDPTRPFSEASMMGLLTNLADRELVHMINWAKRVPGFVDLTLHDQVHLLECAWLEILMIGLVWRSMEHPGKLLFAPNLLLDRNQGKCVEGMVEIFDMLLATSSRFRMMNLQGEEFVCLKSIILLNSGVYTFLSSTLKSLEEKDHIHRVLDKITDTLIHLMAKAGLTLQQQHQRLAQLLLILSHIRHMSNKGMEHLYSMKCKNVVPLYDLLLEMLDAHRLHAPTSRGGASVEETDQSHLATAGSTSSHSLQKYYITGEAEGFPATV
How it was run: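 One of 30 multiplexed endpoints from a HepG2 TRANS system, this one reports ERa-Gal4-driven reporter mRNA. Transcripts were quantified 24 hours post-dosing by fluorescent RT-PCR and capillary electrophoresis, with activity scored as induction over DMSO.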

[12] = target: Steroid hormone receptor ERR1 (Homo sapiens) (UniProt P11474); assay: ATG_ERRa_TRANS: Attagene TRANS-FACTORIAL HepG2 Assay for human Estrogen-Related Receptor alpha (ERRa) (AID 2282971; active = hit-call score of the fitted dose curve at least 0.9, where 1 is the maximum); conditions: HepG2 Attagene TRANS reporter, ERRa transactivation
Chain of Steroid hormone receptor ERR1 (Homo sapiens) (P11474 whole entry, looked up, the tested form may be a part): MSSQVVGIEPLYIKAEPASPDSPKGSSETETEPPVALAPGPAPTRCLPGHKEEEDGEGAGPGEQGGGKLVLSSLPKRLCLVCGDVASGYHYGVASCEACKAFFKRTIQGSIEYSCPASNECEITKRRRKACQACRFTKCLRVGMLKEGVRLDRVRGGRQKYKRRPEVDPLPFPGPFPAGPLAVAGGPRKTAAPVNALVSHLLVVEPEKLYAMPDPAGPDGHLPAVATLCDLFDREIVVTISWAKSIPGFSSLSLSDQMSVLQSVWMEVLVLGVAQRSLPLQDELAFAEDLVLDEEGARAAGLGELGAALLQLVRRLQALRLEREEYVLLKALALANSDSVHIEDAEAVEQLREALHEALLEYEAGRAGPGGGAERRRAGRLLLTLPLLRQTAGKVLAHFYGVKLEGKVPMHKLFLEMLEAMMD
How it was run: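 HepG2 cells transiently transfected with multiplexed GAL4-UAS reporter units reading chimeric ERRa-Gal4 activity; 24 h compound exposure. Reporter mRNA measured by RT-PCR, 6-FAM labelling, HpaI digest and capillary electrophoresis; gain of signal fitted versus DMSO baseline.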

[13] = target: X-box-binding protein 1 (Homo sapiens) (UniProt P17861); assay: ATG_Xbp1_CIS: Attagene CIS-FACTORIAL HepG2 Assay for human X-box Binding Protein 1 (XBP1) (AID 2282972); conditions: HepG2 XBP1 cis-element reporter, Attagene multiplex; actives raise or lower the signal
Chain of X-box-binding protein 1 (Homo sapiens) (P17861 whole entry, looked up): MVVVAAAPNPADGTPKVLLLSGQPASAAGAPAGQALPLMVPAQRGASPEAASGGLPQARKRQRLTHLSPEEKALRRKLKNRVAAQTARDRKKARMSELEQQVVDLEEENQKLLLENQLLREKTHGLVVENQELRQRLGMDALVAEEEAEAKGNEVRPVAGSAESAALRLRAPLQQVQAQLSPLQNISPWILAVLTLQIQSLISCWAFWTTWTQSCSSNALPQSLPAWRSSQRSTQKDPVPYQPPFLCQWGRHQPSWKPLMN
How it was run: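 Changes in reporter transcript abundance, read by RT-PCR and capillary electrophoresis, reflect endogenous transcription factor activity. Transfected HepG2 cells received compound for 24 hours; DMSO defined baseline for bidirectional analysis.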

[14] = ATG_M_19_TRANS: Attagene TRANS-FACTORIAL HepG2 Assay for M19 Transcription Factor (Internal Marker) (AID 2282974; active = hit-call score of the fitted dose curve at least 0.9, where 1 is the maximum); conditions: HepG2 Attagene TRANS-FACTORIAL M19 internal marker reporter
How it was run: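 Using RT-PCR and capillary electrophoresis, reporter mRNA from transiently transfected human HepG2 cells was quantified following 24 h exposure; activity was fitted in the positive direction against DMSO.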

[15] = target: Estrogen-related receptor gamma (Homo sapiens) (UniProt P62508); assay: ATG_ERRg_TRANS: Attagene TRANS-FACTORIAL HepG2 Assay for human Estrogen-Related Receptor gamma (ERRg) (AID 2282977; active = hit-call score of the fitted dose curve at least 0.9, where 1 is the maximum;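 also: hits increase reporter signal over DMSO so potencies reflect activators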); conditions: HepG2 Attagene TRANS reporter, ERRg transactivation
Chain of Estrogen-related receptor gamma (Homo sapiens) (P62508 whole entry, looked up, the tested form may be a part): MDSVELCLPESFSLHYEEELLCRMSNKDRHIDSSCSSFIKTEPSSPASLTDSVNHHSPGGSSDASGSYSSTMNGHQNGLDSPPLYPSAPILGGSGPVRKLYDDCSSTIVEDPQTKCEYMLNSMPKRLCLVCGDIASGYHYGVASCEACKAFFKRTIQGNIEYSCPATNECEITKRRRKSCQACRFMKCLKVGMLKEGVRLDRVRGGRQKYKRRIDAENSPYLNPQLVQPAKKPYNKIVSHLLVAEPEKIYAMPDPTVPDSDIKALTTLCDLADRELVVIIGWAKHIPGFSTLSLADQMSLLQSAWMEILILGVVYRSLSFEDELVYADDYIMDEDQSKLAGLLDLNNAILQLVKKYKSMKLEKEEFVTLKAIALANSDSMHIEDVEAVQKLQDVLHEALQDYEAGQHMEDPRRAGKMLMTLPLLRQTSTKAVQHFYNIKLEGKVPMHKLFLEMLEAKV
How it was run: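 Exogenous NR-Gal4 chimera activity measured as reporter transcript induction after 24 h in transiently transfected HepG2 cells. RNA reverse-transcribed, PCR-amplified, 6-FAM-labelled and resolved by capillary electrophoresis; increase over DMSO baseline.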

[16] = ATG_Sox_CIS: Attagene CIS-FACTORIAL HepG2 Assay for human SRY-box transcription factor (SOX) (AID 2282960); conditions: HepG2 Attagene cis-factorial SOX reporter, mRNA; actives raise or lower the signal
How it was run: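 Gain- or loss-of-signal endpoint, fitted bidirectionally with DMSO as negative control. Based on reporter mRNA from transfected HepG2 cells harvested 24 h post-treatment and quantified via RT-PCR and capillary electrophoresis.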

[17] = target: Transcription factor Sp1 (Homo sapiens) (UniProt P08047); assay: ATG_Sp1_CIS: Attagene CIS-FACTORIAL HepG2 Assay for human Specificity Protein 1 (Sp1) (AID 2282961); conditions: HepG2 Sp1 cis-reporter transcription, actives raise or lower the signal
Chain of Transcription factor Sp1 (Homo sapiens) (P08047 whole entry, looked up, the tested form may be a part): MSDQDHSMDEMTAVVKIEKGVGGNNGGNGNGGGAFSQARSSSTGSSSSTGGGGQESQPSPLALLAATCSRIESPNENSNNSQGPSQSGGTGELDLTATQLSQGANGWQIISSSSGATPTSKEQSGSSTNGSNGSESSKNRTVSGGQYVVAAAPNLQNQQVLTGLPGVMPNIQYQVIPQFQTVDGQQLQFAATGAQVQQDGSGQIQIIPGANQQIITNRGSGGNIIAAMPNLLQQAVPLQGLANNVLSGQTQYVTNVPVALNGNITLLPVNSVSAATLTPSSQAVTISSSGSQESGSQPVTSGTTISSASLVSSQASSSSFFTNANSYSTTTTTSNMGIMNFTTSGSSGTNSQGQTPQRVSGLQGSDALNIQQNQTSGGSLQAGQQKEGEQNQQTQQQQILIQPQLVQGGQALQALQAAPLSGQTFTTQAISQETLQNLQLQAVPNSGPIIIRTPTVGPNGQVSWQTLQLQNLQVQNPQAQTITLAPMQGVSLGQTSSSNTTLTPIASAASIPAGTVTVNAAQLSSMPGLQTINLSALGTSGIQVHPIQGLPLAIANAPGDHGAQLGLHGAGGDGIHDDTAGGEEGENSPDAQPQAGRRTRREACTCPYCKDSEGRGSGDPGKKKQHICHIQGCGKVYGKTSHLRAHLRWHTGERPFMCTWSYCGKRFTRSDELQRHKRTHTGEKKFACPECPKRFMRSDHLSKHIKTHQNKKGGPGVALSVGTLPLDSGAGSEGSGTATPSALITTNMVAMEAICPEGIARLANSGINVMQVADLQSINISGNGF
How it was run: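 Endpoint reflects endogenous Sp1 transcriptional activity, not an exogenous fusion protein: HepG2 cells with transfected cis-regulated reporters, 24 h dosing, RT-PCR/capillary electrophoresis mRNA read-out, DMSO-normalised bidirectional fit.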

[18] = ATG_PPRE_CIS: Attagene CIS-FACTORIAL HepG2 Assay for human Peroxisome Proliferator-activated Response Element (PPRE) (AID 2282958); conditions: HepG2 PPRE cis-element reporter, Attagene transcription factor profiling; actives raise or lower the signal
How it was run: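 Measured endpoint: PPRE-controlled reporter mRNA, detected by RT-PCR and capillary electrophoresis fluorescence, from transiently transfected HepG2 cells 24 h after dosing. Curves fitted in both directions using DMSO baseline.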

[19] = ATG_GAL4_TRANS: Attagene TRANS-FACTORIAL HepG2 Assay for GAL4 (Internal Marker) (AID 2282976; active = hit-call score of the fitted dose curve at least 0.9, where 1 is the maximum); conditions: HepG2 Attagene TRANS GAL4 internal marker reporter
How it was run: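 HepG2 cells transiently transfected with multiplexed GAL4-UAS reporter constructs were dosed for 24 h. Reporter mRNA was measured by RT-PCR, 6-FAM primer extension, HpaI digestion and capillary electrophoresis, and gain of signal was fitted relative to DMSO.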

Measured: AC50

O=C1c2cccc(O)c2C(=O)c2c(O)cc(CO)cc21
active: [1] 8.72 µM | [11] 5.81 µM
not listed: [16] | [17] | [18] | [19]
inactive: all other assays above

O=c1c2ccccc2oc2ccccc12
active: [1] 27.1 µM | [11] 27.8 µM
not listed: [12] | [15] | [18] | [19]
inactive: all other assays above

CC/C=C\C/C=C\C/C=C\CCCCCCCC(=O)O
active: [1] 181 µM | [18] 40.1 µM | [2] 48.7 µM | [6] 53.6 µM | [9] 62.7 µM | [13] 160 µM
not listed: [10] | [12] | [14] | [15] | [19]
inactive: all other assays above

CCCCCCCCCCOS(=O)(=O)O
active: [18] 13.4 µM | [2] 55 µM
not listed: [8] | [12] | [15] | [19]
inactive: all other assays above

COc1ccc2nc(N)sc2c1
not listed: [10] | [12] | [14] | [15] | [18] | [19]
inactive: all other assays above

CC1(C)O[C@@H]2C[C@H]3[C@@H]4C[C@H](F)C5=CC(=O)CC[C@]5(C)[C@H]4[C@@H](O)C[C@]3(C)[C@]2(C(=O)CO)O1
active: [1] 22.8 µM
not listed: [5] | [10] | [12] | [14] | [15] | [19]
inactive: all other assays above

O=CC1CC1
not listed: [2] | [4] | [10] | [11] | [12] | [15] | [19]
inactive: all other assays above

CC(C)(Oc1ccc(C2CC2(Cl)Cl)cc1)C(=O)O (stereo unspecified)
active: [1] 41.1 µM | [18] 48.3 µM
not listed: [10] | [12] | [15]
inactive: all other assays above

CC(C)=CCCC(C)C=O (stereo unspecified)
active: [1] 8.29 µM | [9] 32 µM
not listed: [12] | [15] | [16] | [17] | [18] | [19]
inactive: all other assays above
